HCMV antiviral: blocks human cytomegalovirus replication | 410,000 tested, 4.5% active | AID 1259415 | HFF cells, HCMV-luciferase reporter, 72 h; hits give low values | activity change, negative = inhibition, % at 57.5 µM; in the data active = activity change below about -60%; inconclusive = no clear call, values can overlap the other calls; inactive = above about -39%
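HFF cells seeded 16 h at 37C, treated with compounds, infected with luciferase-reporter HCMV at MOI 1 PFU/cell; luciferase read at 72 h post infection, normalized to buffer-only and Salinomycin controls.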
HCV inhibitor: blocks hepatitis C virus; Huh7.5.1 HCVcc-Cre infection, luciferase reporter, 44 h; Potency, µM (doses to about 41.8 µM), without a hit: top-dose activity change, negative = inhibition, most hits filed as inhibitors; 340,000 tested, 3.4% active; note: potency is the fitted concentration of half-maximal effect
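Seed cells (1,000/well) for 4 h; treat with compound and infect with HCVcc-Cre, moi about 0.5. Incubate 44 h, then detect luciferase activity.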
Pf growth 48h: inhibits P. falciparum growth in the first generation, 48 h; P. falciparum luciferase growth in erythrocytes, 48 h; Potency, µM (titrated, usually from 28.7 µM), without a hit: at the highest dose activity change, negative = inhibition, most hits filed as inhibitors; 310,000 tested, 5.9% active; AID 504832; note: potency is the fitted concentration of half-maximal effect
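A one-generation exposure of luciferase-tagged malaria parasites in RPMI 1640/Albumax erythrocyte culture, 37 C and 5% CO2. Inhibition is inferred from decreased luminescence after adding detection reagent.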
Pf growth 96h: inhibits malaria parasite growth, 96 h; P. falciparum luciferase reporter growth, 96 h; Potency, µM (doses to about 28.7 µM), inactives show at the top dose activity change, negative = inhibition, usual class: inhibitors; 320,000 tested, 6.9% active; AID 504834; note: potency is the fitted concentration of half-maximal effect
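Luminescence readout: decreased luciferase signal marks inhibited growth of reporter-expressing P. falciparum in infected red cells (2% hematocrit, 0.05% parasitemia final), exposed to compound two generations (96 h, 37 C, 5% CO2).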
Active calls of the source: *; ? = inconclusive; nt = no result given; [ ] = dose if it differs, or a comment. A selection: hits, their analogues and other compounds. The true share with any hit is near 13%. Unless noted, calls come from the whole dose curve; as a rule, active = well fitted inhibition curve with a large enough effect; inconclusive = small, poorly fitted or top-dose-only effect, or another doubt; inactive = no such curve, though single readings can be large or run the other way. % is set by controls: 0 for no effect and ±100 for the full control effect.

SMILES	HCMV antiviral	HCV inhibitor	Pf growth 48h	Pf growth 96h
c1ccc(CCNc2nc(-c3ccncc3)nc3ccccc23)cc1	-71.1*	12.6µM*	?	?
Cn1c(=O)c2sccc2n2c(CCCC(=O)Nc3ccc(Oc4ccccc4)cc3)nnc12	-64.7*	nt	nt	nt
CCN1CCN(C(c2cc3cccc(C)c3[nH]c2=O)c2nnnn2Cc2ccccc2)CC1 (configuration not stated)	58.5	5.5%	?	15.6%
CCOC(=O)N1CCN(C(=O)c2ccc3nc(-c4ccccc4)c(-c4ccccc4)nc3c2)CC1	-34.3	-23.9%	?	1.6%
c1ccc(COc2ccc(OCCN3CCCC3)cc2)cc1	-20.9	-24.2%	76.3%	-20.1%
COc1ccc(-c2csc(NC(=O)c3cc(C)oc3C)n2)cc1OC	-8.4	?	?	?
CC(C)C1N(S(=O)(=O)c2ccccc2)CCN1S(=O)(=O)c1ccccc1	-106.5*	5.7%	?	7.6%
NC(=S)N/N=C/c1ccc(-c2ccccc2)o1	6.2	-20.2%	?	49.4%
FC(F)(F)c1nnc(-c2ccccc2)nc1Sc1ccccc1	45.7	?	?	13.1µM*
CCc1ccccc1NC(=O)CN(C)C(=O)c1cc(C2CC2)nc2c1cnn2C(C)C	4.6	-23.6%	11.7µM*	?
O=C(CN1C(=O)CSc2ccc(S(=O)(=O)N3CCCC3)cc21)NCc1ccccc1Cl	1.4	nt	nt	nt
Cc1cccc2c1-c1sc(C(=O)N3CCN(c4ccc(F)cc4)CC3)cc1CO2	4.9	nt	nt	nt
O=C(COc1cccc(F)c1)Nc1nc(-c2ccccn2)cs1	-21.3	nt	nt	nt
CCN(CC)c1ccc(CNc2ccc3c(c2)ncn3C(C)(C)C)cc1	-67.7*	-27.7%	-26.8%	0.8%
O=C(CN1C(=O)/C(=C\C=C\c2ccccc2)SC1=S)Nc1ccc(F)cc1	-30.4	-15.8%	-5.0%	-9.0%
O=C(Nc1ccncc1)c1ccc(F)cc1	?	18.1%	nt	5.22µM*
O=C(Nc1ccccn1)C1COc2ccccc2O1 (configuration not stated)	3.6	-1.6%	50.6%	5.86µM*
NC(=O)CCCn1c(C(=O)c2cc(Cl)c(N)c(Cl)c2)c2ccc([N+](=O)[O-])cc2[n+]1[O-]	-12.9	11.2µM*	?	9.28µM*
OC(CNc1ccnc2cc(Cl)ccc12)CNC1CCCCC1 (configuration not stated)	-77.7*	?	nt	nt
CCN(CC)c1ccc(N=Cc2c(O)n(-c3ccccc3C)c(=O)[nH]c2=O)cc1	72.5	17.6%	?	15.9%
NS(=O)(=O)c1ccc(NC(=O)CN2C(=O)C3C4C=CC(C4)C3C2=O)cc1 (configuration not stated)	18.3	?	21.3%	28.8%
CC(C)(C)OC(=O)NCCCC[C@H](NC(=O)c1nc[nH]c1C(=O)N[C@@H](CCCCNC(=O)OC(C)(C)C)C(=O)OC(C)(C)C)C(=O)OC(C)(C)C	?	?	2.08µM*	1.65µM*
Cc1ccccc1Nc1nc(N)nc(COC(=O)c2cccc(S(=O)(=O)N(C)c3ccccc3)c2)n1	-14.8	?	?	5.86µM*
NS(=O)(=O)c1ccc(CCNC(=O)C2CCCN(S(=O)(=O)c3cccnc3)C2)cc1 (configuration not stated)	7.9	5.5%	nt	7.38µM*
CCNc1nc(CN2CCCCC2)nc2scc(-c3ccccc3)c12	-94.7*	10µM*	0.0%	-3.7%
SMILES	HCMV antiviral	HCV inhibitor	Pf growth 48h	Pf growth 96h
Cc1ccc(NS(=O)(=O)c2ccc3[nH]c(=O)oc3c2)c(C)c1	?	21.1%	20.5%	?
O=C(Cn1nnc(-c2ccccc2NC(=O)c2cccs2)n1)Nc1ccccc1	-32.4	?	?	0.0%
Cc1cccc(N2CCN(CCCNC(=O)c3sc4ncccc4c3-n3cccc3)CC2C)c1 (configuration not stated)	-6.5	nt	nt	nt
Cc1cccc(NC(=O)CNC(=O)Cn2ncc(Cl)c(Cl)c2=O)c1C	nt	0.708µM*	nt	nt
CCCCNC(=O)CSc1nc2ccccc2c(=O)n1Cc1ccc2c(c1)OCO2	-11.3	?	4.1%	20.5%
CC(=O)c1cn(CC(=O)Nc2c(C)cccc2C)c2ccccc12	-74.6*	5.62µM*	7.8%	45.1%
O=C(CCc1ccc(S(=O)(=O)NC2CCCCC2)cc1)Nc1ccccc1	-68.9*	6.7%	?	nt
Cc1ccc(-c2c(C(=O)N/N=C/c3ccc4c(c3)OCO4)nnn2-c2nonc2N)cc1	?	-20.7%	?	?
COCCNC(=O)CSc1nc2cc(OC)c(OC)cc2c(=O)n1CCC1=CCCCC1	-27.3	-17.9%	14.8%	58.3%
O=C(NN1CCOCC1)c1cc(-c2cccs2)nc2ccccc12	33.3	18.7%	5.8%	-0.3%
COc1ccc(C(=O)Nc2cccc(-c3nc4cccnc4s3)c2C)c(OC)c1	-6.8	nt	nt	nt
COc1ccc(CNCCNC(=O)c2nonc2N)cc1OC	11.6	0.2%	9.7%	0.5%
O=C(CSc1nc2ccccc2n1Cc1cccc(F)c1)NCc1ccccc1	-39.2	nt	nt	nt
COC(=O)c1ccc2nc(C)c(C)nc2c1	12.3	-11.0%	13.5%	208.0%
CCOC(=O)c1ccc(NC(=O)CCc2c(C)nc3c(c(C)nn3-c3ccccc3)c2C)cc1	-6.0	nt	nt	nt
COc1ccccc1/C=N/NC(=O)c1c(-c2ccccc2)noc1C	-23.5	10.5%	-14.8%	2.08µM*
CCOC(=O)c1ccc(NC(=O)Nc2c(C)nn(C)c2C)cc1	-13.0	-5.4%	0.4%	11.7µM*
Cc1noc(C)c1S(=O)(=O)NCCc1csc2nc(-c3ccc(Cl)cc3)nn12	39.6	nt	nt	nt
COc1ccccc1NS(=O)(=O)c1ccc(NC(=O)N2CCCCC2)cc1	38.6	nt	-6.0%	18.4%
CCN1CCN(c2cc(C)c3cc(NC(=O)c4cccc(C(F)(F)F)c4)ccc3n2)CC1	-29.6	nt	nt	nt
O=C(Nc1ccccc1Cl)NC1(C(=O)NCCCN2CCOCC2)CCCCC1	-61.6*	14.8%	8.9%	?
CC1=Nc2cc(C(=O)NCCN3CCOCC3)ccc2Sc2c(C)ccc(C)c21	-14.4	-4.0%	?	11.7µM*
COc1ccc(C2c3c(n(C)c4ccccc34)C(=O)N2CC(=O)Nc2c(C)cc(C)cc2C)cc1 (configuration not stated)	0.0	nt	nt	nt
